# NADH enzymes: inhibition of NAD/NADH coupling enzymes, library profiling; actives 0.02% (n = 65,000); coupled PK/LDH NADH assays, four targets; IC50, µM (doses to about 10 µM), for the others: at the highest dose inhibition; AID 774;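 active = single-dose screening hits from any of four coupled enzyme assays that gave an IC50 when retested across doses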;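 note: the DPM-DC format reads NADH fluorescence rather than 340 nm absorbance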
# MK inhibit: blocks S. pneumoniae mevalonate kinase; purified MK, PK/LDH-coupled NADH absorbance 340 nm; inhibition, % at 10 µM; actives 0.48% (n = 65,000); AID 555;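 active = ranked among the strongest by inhibition in the single 10 µM screen, a fixed top-ranked set picked for dose follow-up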
# Autofluor 339: intrinsic fluorescence of library compounds, ex339/em460 – biochemical, MLSMR library, data from DPM-DC assay, artefact control, profiling panel; actives 5.5% (n = 65,000); compound autofluorescence, ex339/em460 nm, NADH buffer; active compounds read high; 1 = no-compound wells, NADH background; fluorescence fold increase at 10 µM;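 active = at 10 µM, mean starting fluorescence two-fold or more over control wells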;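 note: signal is the first read of a kinetic run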
# PMK inhibit: S. pneumoniae PMK inhibition; purified PMK, PK/LDH-coupled NADH absorbance 340 nm; inhibition, % at 10 µM; actives 0.49% (n = 65,000); AID 539;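 active = top-ranked compounds by inhibition in the single 10 µM screen, taking a fixed number of the strongest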;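 note: 0% = full reaction with DMSO carrier and 100% = background rate without enzyme reaction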
# Spn DPM-DC inh: blocks S. pneumoniae diphosphomevalonate decarboxylase; calls only at 10 µM; purified DPM-DC, PK/LDH coupled NADH fluorescence; AID 556; actives 0.49% (n = 65,000);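 active = the 320 compounds with the highest percent inhibition in the single-dose primary screen, excluding strongly autofluorescent ones, cut at about 32% in these data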;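 note: kinetic rate of NADH fluorescence loss reporting ADP formed by the decarboxylase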
# A340 absorber: absorbance at 340 nm; compound absorbance at 340 nm, fold over control; fold change at 10 µM; 65,000 tested, under 10 active;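 active = at 10 µM dose, initial 340 nm absorbance at least 2 fold that of control wells; inactive = change under 2 fold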;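 note: initial absorbance extrapolated from kinetic A340 decline of NADH oxidation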
# Active calls of the source: *; i = inactive; x = no result shown; + = active, no number. A selection: hits, their analogues and other compounds. The true share with any hit is near 6.8%.
SMILES,NADH enzymes,MK inhibit,Autofluor 339,PMK inhibit,Spn DPM-DC inh,A340 absorber
CN1CCN(CCNC(=O)c2cc3c(=O)n(C)c4ccccc4c3n2C)CC1,18.0%,3.0,1.75,14.0,+,1.06
COc1ccccc1N(C(=O)c1ccco1)C(C(=O)NC1CCCC1)c1cccnc1 (centres undefined),2.0%,4.0,1.09,3.0,i,0.99
CCOC(=O)CSc1nnc(-c2cccnc2)n1Cc1ccccc1,5.0%,9.0,1.04,3.0,i,0.97
Cc1ccccc1CN1CCN(S(=O)(=O)c2ccc(F)cc2)CC1,28.0%,30.0,1.15,1.0,+,1.09
N#Cc1cc2c(=O)n3ccccc3nc2n(Cc2cccnc2)c1=O,8.0%,7.0,3.84*,9.0,x,1.07
CC1CCc2cc(F)cc3c(=O)c(C(=O)O)cn1c23 (centres undefined),6.0%,12.0,1.03,2.0,i,1.01
CCOc1ccc2oc(-c3ccccc3)c(C(=O)N3CCN(C)CC3)c2c1,0.0%,0.0,2.21*,0.0,x,1.07
CCN(CC)S(=O)(=O)c1ccc2[nH]cc(C(=O)NCCN3CCCCC3C)c(=O)c2c1 (centres undefined),8.0%,0.0,2.97*,13.0,i,1.08
CCOC(=O)c1sc2nc(C)n(CC(=O)NCC3CCCO3)c(=O)c2c1C (centres undefined),8.0%,7.0,1.06,13.0,i,1.03
COc1ccc(NC(=O)Cc2ccc(Cl)cc2)cc1NC(=O)c1ccco1,6.0%,8.0,1.12,3.0,i,1.04
Cc1cccc(-n2nc3c(c2NC(=O)c2ccco2)CSC3)c1C,8.0%,0.0,1.06,25.0*,i,0.98
CC(C)C(=O)Nc1c2c(nc3ccccc13)N(C)CC2,8.0%,7.0,2.19*,8.0,x,1.07
O=C(O)CCc1ccc(-c2ccccc2)n1CC1CCCO1 (centres undefined),10.0%,11.0,4*,8.0,x,1.03
CC(C)c1nc2oc3c(NCC4CCCO4)ncnc3c2c2c1CCC2 (centres undefined),10.0%,4.0,2.4*,12.0,i,1.06
COc1ccc(-c2cn3cccnc3n2)cc1NC(=O)c1ccc(Br)o1,8.0%,1.0,5.29*,14.0,x,1.1
Cc1ccc2cc(-c3noc(C(C)(C)C)n3)c(=O)[nH]c2c1,14.0%,7.0,3.88*,9.0,i,1.11
COC(=O)c1cc(C(=O)OC)n(Cc2ccc(F)cc2)n1,6.0%,0.0,1.12,12.0,i,1.04
O=C(O)CCc1nc2ccccc2n(CCc2ccccc2)c1=O,2.0%,0.0,2.33*,6.0,i,1.05
O=C(O)c1c[nH]c2ccc(S(=O)(=O)N3CCN(c4ccc(F)cc4)CC3)cc2c1=O,2.0%,0.0,1.19,10.0,i,1.02
CCCCn1c(CNC(C)=O)nc2ccccc21,2.0%,0.0,1.12,5.0,i,1.04
CCOC(=O)N1CCC(NC(=O)c2cn(-c3ccc(OC)cc3)c(=O)c3ccccc23)CC1,9.0%,10.0,1.2,16.0,i,1.04
Cc1ccc(-c2nc3cc(N)ccc3o2)c(C)c1,3.0%,6.0,3.97*,0.0,x,1.03
CCOc1ccc(-n2c(SCC(=O)Nc3ccc4c(c3)OCCO4)nc3c(c2=O)SCC3)cc1,10.0%,1.0,1.06,28.0,i,1.17
Cc1cc(-c2nc3ncccc3o2)ccc1N,5.0%,9.0,2.95*,7.0,x,1.07
O=C(c1cnn2c(C(F)F)cc(-c3ccccc3)nc12)N1CCSCC1,7.0%,11.0,1.19,7.0,i,1.07
SMILES,NADH enzymes,MK inhibit,Autofluor 339,PMK inhibit,Spn DPM-DC inh,A340 absorber
CC(=O)c1cccc(NC2c3ccccc3C(=O)N2Cc2ccc3c(c2)OCO3)c1 (centres undefined),1.0%,3.0,1.16,0.0,i,1.04
Cc1ccc(-n2c(=O)c(C#N)cc3c(=O)n4ccccc4nc32)cc1,2.0%,0.0,3.26*,15.0,x,1.02
O=C(Nc1ccc2c(c1)OCCO2)c1ccc(Br)o1,4.0%,0.0,1.09,11.0,i,1.01
CCN(CC)C(=O)COc1cccc2ccccc12,8.0%,3.0,1.16,22.0,i,1
Cc1ccc(-n2c(O)c(/C=N/n3cnnc3)c3ccccc3c2=O)cc1,2.0%,3.0,2.2*,0.0,x,1.09
COc1cc2c(cc1OC)-c1cc(NC3CCCCCCC3)nc(=O)n1CC2,11.0%,3.0,2.37*,12.0,i,1.13
COCCNC(=O)c1c(N)n(CCCn2ccnc2)c2nc3ccccc3nc12,12.0%,10.0,3.84*,13.0,x,1.07
CCc1ccc(CN(C)CCc2ccccn2)cc1,7.0%,52.0*,1.04,0.0,i,1.01
COc1ccccc1NC(=O)c1cccc(NC(=O)c2ccco2)c1,8.0%,12.0,1.07,8.0,i,1.04
O=C(Nc1ccc2c(c1)OCO2)c1ccc(COc2ccc3c(c2)CCC3)o1,4.0%,8.0,1.16,5.0,i,1.04
CCN(CC)c1ccc(C2C(C(=O)OCCOC(C)C)=C(C)NC3=C2C(=O)CCC3)cc1 (centres undefined),4.0%,0.0,1.35,0.0,i,1.1
O=C(CSc1nnc2sc3ccccc3n12)NCc1ccco1,3.0%,0.0,1.13,10.0,i,1.01
Nn1c(SCC(=O)N2CCCc3ccccc32)nnc1-c1ccc(Cl)cc1,5.0%,3.0,1.03,13.0,i,0.99
CN(Cc1ccccc1)C(=O)CCCn1c(=O)[nH]c2cc(Cl)ccc2c1=O,7.0%,6.0,1.11,16.0,i,1
CCOc1ccc(S(=O)(=O)Nc2ccccc2C(=O)NCc2ccco2)cc1,6.0%,0.0,4.92*,12.0,x,1.02
CCCC(=O)Nc1ccc(N2CCN(C(=O)CCC)CC2)cc1,14.0%,0.0,1.09,11.0,+,1.01
CCOC(=O)c1cc(C#N)c(NCc2ccccc2)nc1C,2.0%,0.0,1.7,5.0,i,1.05
CCCn1c(-c2cccs2)nc2ccccc21,5.0%,10.0,3.69*,0.0,x,1.02
CCOC(=O)C1=C(C)NC(C)=C(C(=O)OC)C1c1cccc(Cl)c1Cl (centres undefined),3.0%,7.0,1.39,6.0,i,0.99
Cn1cnnc1SCC(=O)c1cc2ccccc2oc1=O,8.0%,7.0,1.02,6.0,i,1.01
COc1ccccc1CNc1ncnc2nc[nH]c12,23.0%,12.0,1.25,6.0,+,1.04
Cc1cc(C(=O)COc2ccc3ccc(=O)oc3c2)c(C)n1Cc1cccs1,13.0%,0.0,2.62*,12.0,i,1.06
O=c1[nH]c2cc3c(cc2cc1CN(Cc1ccccc1)Cc1nnnn1Cc1ccco1)OCCO3,10.0%,6.0,2.47*,2.0,i,1.03
